HT1080 IDH1KD tx = qHTS for induction of synthetic lethality in tumor cells producing 2HG: qHTS for the HT-1080-IDH1KD cell line; HT-1080 IDH1 knockdown viability, ATP luminescence, 48 h; Potency, µM (doses to about 46.1 µM), inactives show top-dose activity, negative = toxicity, actives largely listed as cytotoxic; 360,000 tested, 2% active;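 further: 0% = DMSO wells and -100% = cell-free medium wells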
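Luminescent ATP read-out (CellTiter-Glo, 10 min at room temperature) after 48 h compound exposure at 37 °C gave viability of IDH1-knockdown HT-1080 cells. Activity was normalised to DMSO and cell-free wells, then fitted as concentration-response curves.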
HT1080NT lethal = qHTS for induction of synthetic lethality in tumor cells producing 2HG: qHTS for the HT-1080-NT fibrosarcoma cell line | HT-1080-NT fibrosarcoma viability, CellTiter-Glo ATP luminescence, 48 h | Potency, µM (highest dose often 46.1 µM), for the others: at the top dose activity, negative = less viability, actives largely listed as cytotoxic | 360,000 tested, 1.6% active;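 further: NT is the 2HG producing partner of a matched IDH1 knockdown line; 0% = DMSO-treated cells and -100% = media-only wells without cells; nearly all actives have a fitted effect of over 55% in size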
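HT-1080-NT; 750 cells/well; 5% FBS RPMI; 48 h compound, 37 degrees C; CellTiter-Glo luminescence; curve fitting and curve-class assignment.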
ATXN2 expr inh = Primary qHTS for Inhibitors of ATXN expression; AID 1745845, 2022; 360,000 tested, 0.72% active; HEK-293 ATXN2-luciferase reporter, luminescence, 24 h; Potency, µM (titrated, usually from 57 µM), for the others: at the top dose activity change, negative = inhibition, usual class: inhibitors; further: on the % scale 0 is the no-effect control and ±100 the full control effect; nearly all actives have a fitted effect of over 55% in size
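qHTS (up to 57 uM final) was run with 24 h compound exposure of reporter cells at 37 °C. Each well was multiplexed: SteadyGlo luminescence measured ATXN2-luciferase expression after a fluorogenic Gly-Phe-AFC viability readout (25 uM final).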
KB-3-1 cytotox = qHTS assay for MDR1-selective chemotherapeutics: Primary screen using the parental adenocarcinoma cell KB-3-1. KB-3-1 viability, CellTiter-Glo ATP luminescence, 72 h. Potency, µM (top dose mostly 46.1 µM), hits mostly cytotoxic. 400,000 tested, 1.4% active; further: on the % scale 0 is the no-effect control and ±100 the full control effect; nearly all actives have a fitted effect of over 60% in size
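KB-3-1 parental drug-naive adenocarcinoma cells in DMEM/10% FBS, incubated 72 h at 37 C with pin-transferred compounds across a concentration series. Viability by CellTiter-Glo luminescence; concentration-response curves fitted after normalization.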
S2 tox = Viability Counterscreen for Primary qHTS for Inhibitors of ATXN expression; S2 cells (HEK-293 line with an ATXN2-luciferase reporter) viability, CellTiter-Fluor protease fluorescence, 24 h; 400,000 tested, 0.49% active; Potency, µM (doses to about 56.7 µM), hits mostly cytotoxic; further: nearly all actives have a fitted effect of over 40% in size
KB-V1 MDR tox = qHTS assay for MDR1-selective chemotherapeutics: Primary screen using the drug-selected MDR subline cells KB-V1. Potency, µM (doses to about 46.1 µM), actives largely listed as cytotoxic. 400,000 tested, 3.4% active. KB-V1 MDR cells viability, CellTiter-Glo, 72 h; further: on the % scale 0 is the no-effect control and ±100 the full control effect; nearly all actives have a fitted effect of over 60% in size
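Cells of the MDR subline KB-V1 are plated, dosed with compound at multiple concentrations, and incubated 72 h at 37 degrees C; CellTiter-Glo is then added and luminescence read after 10 min.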
Numbers without * were called inactive; i = inactive; u = inconclusive; x = no result shown; [ ] = dose if it differs, or a comment. Rows were chosen to be rich in hits. Some 6.2% of all compounds tested hit in one or more screens of this group. The call rests on the fitted dose curve; in most records, active means well fitted curve in the direction sought with a large enough effect; inconclusive means small, poorly fitted or top-dose-only effect, or another doubt; inactive means no such curve, though single readings can be large; an effect the other way counts as inactive or inconclusive. Potency means the concentration at half of the fitted maximal effect.

SMILES	HT1080 IDH1KD tx	HT1080NT lethal	ATXN2 expr inh	KB-3-1 cytotox	S2 tox	KB-V1 MDR tox
CCOC(=O)c1c(CSC(=N)N)n(-c2ccc(Br)cc2)c2cc(Br)c(OC(C)=O)cc12	-7%	13%	11%	i	i	i
COc1cccc(-n2c(=O)c3sc4ccccc4c3n(Cc3c(F)cccc3Cl)c2=O)c1	x	x	9%	i	i	i
Cc1cc(N2CCN(c3ccccc3)CC2)n2cc(-c3ccccc3)nc2n1	3%	2%	22%	i	u	u
Cc1cc(C)c(C)c(S(=O)(=O)NCC(=O)NCc2ccco2)c1C	19%	13%	4%	i	i	18µM*
COc1ccc(-n2cnnc2SCC(=O)Nc2cccc(S(=O)(=O)N3CCCCC3)c2)cc1	1%	3%	-16%	i	i	15µM*
CCCC(=O)N(CCN(C(=O)CCC)c1ccccc1)c1ccccc1	-7%	6%	-4%	i	i	10µM*
O=C(NCc1ccccc1Cl)c1ccc2c(O)c(S(=O)(=O)c3ccccc3)c(=O)[nH]c2c1	x	x	6%	i	i	i
CN(Cc1ccccc1)c1ccc(/C=C/c2nc3ccccc3s2)cc1	x	x	x	7.3µM*	x	i
CCN1CCN(Cc2ccc(NC(=O)c3ccc(C)c(NC(=O)c4nccnc4N)c3)cc2C(F)(F)F)CC1	u	u	28µM*	i	u	i
CC(C)Cn1c(SCC(=O)N2CCc3ccccc3C2)nc2cc(Cl)ccc2c1=O	-1%	0%	1%	i	i	u
Cc1ccc(C(=O)NCCc2nnc3n2CCN(C(=O)c2ccnc(Cl)c2)CC3)cc1	x	x	x	x	i	x
COc1cc(/C=C/c2ccc3cccc(O)c3n2)cc(Cl)c1OC	u	u	30%	u	u	u
O=C1C2=C(Nc3ccccc3SC2c2ccccc2C(F)(F)F)c2ccccc21 (configuration not stated)	x	x	u	i	u	u
C=CCn1c(C)cc(C(=O)CN2NS(=O)(=O)c3ccccc3C2=O)c1C	18µM*	16µM*	x	u	u	u
O[C@@H]1CN(CC2CCCCC2)[C@@H](c2ccc(Cl)cc2)C[C@H]1n1cc(C2CC2)nn1	-1%	0%	u	u	20µM*	u
COc1ccc(S(=O)(=O)Nc2cccc3ccc(O)cc23)cc1	5.2µM*	3.3µM*	u	15µM*	u	u
CC(C)C[C@H](CO)Nc1nc(Nc2cccc(Cl)c2)c2ncn(C(C)C)c2n1	-10%	-9%	u	i	22µM*	i
Cc1ccc(S(=O)(=O)N2CCCC(C(=O)NC3CCCC3)C2)cc1Cl (configuration not stated)	-3%	-9%	-15%	u	i	13µM*
Cc1c(CCC(=O)NCCCn2ccnc2)c(=O)oc2c(C)c3oc4c(c3cc12)CCCC4	-17%	-21%	u	23µM*	i	i
Cc1nc(-c2ccc(F)cc2)c(CC(=O)N(C)CC(=O)Nc2ccc(Cl)c(C(F)(F)F)c2)s1	16µM*	u	u	i	i	i
COc1cccc(C(c2sc3nc(-c4ccco4)nn3c2O)N2CCCC2)c1 (configuration not stated)	x	x	16%	i	i	i
COc1ccccc1C(CNC(=O)c1ccc(OCc2c(C)noc2C)cc1)N1CCCC1 (configuration not stated)	-2%	-8%	-14%	u	i	u
CCCS(=O)(=O)c1nnnn1-c1cccc(OC)c1	6.3µM*	10µM*	u	i	x	i
Cc1ccc(CNC(=O)CCCn2c(=O)c3ccccc3n(CC(=O)C(C)(C)C)c2=O)cc1	x	x	-10%	i	u	i
NC(Cc1ccccc1)c1csc(Nc2nncc3ccccc23)n1 (configuration not stated)	u	u	u	u	x	23µM*
SMILES	HT1080 IDH1KD tx	HT1080NT lethal	ATXN2 expr inh	KB-3-1 cytotox	S2 tox	KB-V1 MDR tox
COc1ccccc1NC(=O)N1CCN(c2ccnc3cc(Cl)ccc23)CC1	-22%	-2%	-36%	i	i	i
CCN(Cc1ccccc1)S(=O)(=O)c1ccc(F)c(C(=O)Nc2ccc(C(C)C)cc2)c1	x	x	10%	i	i	i
COc1cc2c(NC3CCN(C)CC3)nc(N3CCCN(C)CC3)nc2cc1OCCCN1CCCC1	x	x	x	u	x	i
COc1ccc(C2Nc3ccccc3C(=O)N2c2ccccc2)cc1CSc1ccccn1 (configuration not stated)	-21%	-12%	1%	i	i	4.1µM*
CCOC(=O)CNS(=O)(=O)c1cc(-c2n[nH]c(=O)c3ccccc23)ccc1C	-2%	1%	4%	i	u	i
COc1ccc(COC(=O)C2=C(C)NC(=O)NC2c2cccc(OC)c2OC)cc1 (configuration not stated)	-12%	7%	-20%	i	i	i
Cc1cccc(OCCCC(=O)Nc2nnc(C3CCCO3)s2)c1C (configuration not stated)	5%	8%	-9%	i	i	i
O=c1[nH]c(/C(Cl)=C/c2cc(Cl)ccc2O)nc2cc(Cl)ccc12	-2%	-1%	-12%	u	u	15µM*
COc1ccc(COc2cc(-c3cccc(OC)c3)nc3ccc(NC(=O)C(C)C)cc23)cc1	2.9µM*	u	8%	2.6µM*	u	u
CCc1nnc(NC(=O)CSc2nnc3c(C)cc4c(C)ccc(C)c4n23)s1	6.5µM*	5.8µM*	-4%	4.1µM*	i	i
CCOC(=O)C(=O)Cc1cccnn1	15%	0%	-6%	i	i	i
Cc1ccc(NC(=O)CN(C)C(=O)Cc2ccc(Cl)c(Cl)c2)cc1	u	-15%	-18%	i	i	i
COc1ccc(NC(=O)/C(C#N)=C/C=C/c2ccco2)cc1	u	u	-25%	7.3µM*	u	13µM*
CC(C)C[C@H](NC(=O)c1[nH]cnc1C(=O)Nc1ccc(CNC(=O)OC(C)(C)C)cc1)C(=O)OC(C)(C)C	18µM*	u	0%	i	x	u

Compound activity from PubChem.
